Laboratory results reported in PubChem BioAssay (NCATS).
Inconclusive results are not listed. Active and inactive are the calls of the source. The call rests on the fitted dose curve; in most records, active means well fitted cell-killing curve with a large enough effect; inconclusive means small, poorly fitted or top-dose-only effect, or effect the other way; inactive means flat fitted curve, though single readings scatter.

What was measured:
Assay in all cases: Primary qHTS to identify gynecologic anti-cancer compounds using libraries of approved drugs and bioactive compounds (AID 1345084); further: nearly all actives have a fitted effect of over 55% in size
[1] = system: C33A; details: Gynecologic cancer cell panel viability, ATPlite luminescence, 48 h; series mostly up to 57.5 µM
Outline: (§1)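 In this quantitative HTS, cell killing is estimated from loss of ATP-dependent luciferase light. Cells see five compound concentrations over a 48 h exposure.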

[2] = system: CAOV3; details: Gynecologic cancer cell panel viability, ATPlite luminescence, 48 h; series mostly up to 57.5 µM
Outline: as §1

[3] = system: CASKI; details: Gynecologic cancer cell panel viability, ATPlite luminescence, 48 h; series mostly up to 57.5 µM
Outline: as §1

[4] = system: Es-2; details: Gynecologic cancer cell panel viability, ATPlite luminescence, 48 h; series mostly up to 57.5 µM
Outline: as §1

[5] = system: HeLa; details: Gynecologic cancer cell panel viability, ATPlite luminescence, 48 h; series mostly up to 57.5 µM
Outline: as §1

[6] = system: Hek293T; details: Gynecologic cancer cell panel viability, ATPlite luminescence, 48 h, control line for the selectivity index; series mostly up to 57.5 µM
Outline: as §1
On the % scale 0 is the no-effect control and ±100 the full control effect.

COC(=O)C1=COC(OC2OC(CO)C(O)C(O)C2O)C2C1CC(OC(=O)C(O)CC(=O)O)C2C (stereo unspecified)
inactive: Potency [1] | Potency [2] | Potency [3] | Potency [4] | Potency [5] | Potency [6]

C[C@@H]1CC[C@]2(C)C3(C)CC[C@@]2(OC3=O)[C@@]12C[C@H](c1ccoc1)OC2=O
inactive: Potency [1] | Potency [2] | Potency [3] | Potency [4] | Potency [5] | Potency [6]

Cc1cccc(-c2[nH]c(CNc3ccccc3F)nc2-c2ccc3ncnn3c2)n1
inactive: Potency [1] | Potency [2] | Potency [3] | Potency [4] | Potency [5] | Potency [6]

CO[C@@H]1CC[C@H](OC[C@]2(COC(=O)c3ccc(C)[nH]3)[C@H](OC(C)=O)CC[C@@]3(C)[C@@H]4CC=C(C)[C@@H](C5=C(O)C(=O)OC5O)[C@]4(C)CC[C@@H]32)O[C@H]1C (stereo partly specified)
inactive: Potency [1] | Potency [2] | Potency [3] | Potency [4] | Potency [5] | Potency [6]

COC(=O)C1=CO[C@@H](O[C@@H]2O[C@H](CO[C@@H]3O[C@H](COC(=O)/C=C/c4ccc(O)cc4)[C@@H](O)[C@H](O)[C@H]3O)[C@@H](O)[C@H](O)[C@H]2O)[C@@H]2C(CO)=CC[C@H]12
inactive: Potency [1] | Potency [2] | Potency [3] | Potency [4] | Potency [5] | Potency [6]

COc1ccc2c3c1O[C@H]1C[C@@H](O)C=C[C@@]31CCN(C)C2
inactive: Potency [1] | Potency [2] | Potency [3] | Potency [4] | Potency [5] | Potency [6]

CC(=O)c1c(O)cc2c(c1C)C(=O)CC(O)C2 (stereo unspecified)
inactive: Potency [1] | Potency [2] | Potency [3] | Potency [4] | Potency [5] | Potency [6]

C=CC(C)(O)CC/C=C(/C)C(=O)OC1C(OC2OCC(OC3OC(CO)C(O)C(O)C3O)C(OC3OCC(O)C(OC4OC(C)C(O)C(O)C4O)C3O)C2O)COC(OC(=O)C23CCC(C)(C)CC2C2=CCC4C5(C)CCC(OC6OC(CO)C(OC7OC(CO)C(O)C(OC8OCC(O)C(O)C8O)C7O)C(O)C6O)C(C)(C)C5CCC4(C)C2(C)CC3O)C1O (stereo unspecified)
inactive: activity change, negative = cytotoxicity [1] 1.13% [at 6.55 µM] | activity change, negative = cytotoxicity [2] 6.96% [at 6.55 µM] | activity change, negative = cytotoxicity [3] 8.91% [at 6.55 µM] | activity change, negative = cytotoxicity [4] -0.338% [at 6.55 µM] | activity change, negative = cytotoxicity [5] 1.37% [at 6.55 µM] | activity change, negative = cytotoxicity [6] -23.4% [at 6.55 µM]

CC(C)c1ccc(CC(=O)N2CCC[C@@H](c3cccc(OC(C)(C)C(=O)O)c3)C2)cc1
inactive: Potency [1] | Potency [2] | Potency [3] | Potency [4] | Potency [5] | Potency [6]

COc1cccc2c1CCC[C@H]2CN(C)CCc1ccc2ccoc2c1
inactive: Potency [1] | Potency [2] | Potency [3] | Potency [4] | Potency [5] | Potency [6]

COC12CC3C(C(C)C1=CC(=O)O2)C(O)C(OC(C)=O)C1C(C)(C)C(OC(C)=O)CCC31C (stereo unspecified)
inactive: Potency [1] | Potency [2] | Potency [3] | Potency [4] | Potency [5] | Potency [6]

C[C@@H]1O[C@@H](O[C@H]2[C@H](O[C@H]3CC[C@@]4(C)C(CC[C@]5(C)C4CC=C4[C@@H]6CC(C)(C)CC[C@]6(C(=O)O)CC[C@]45C)[C@]3(C)CO)OC[C@H](O)[C@@H]2O)[C@H](O)[C@H](O[C@@H]2OC[C@@H](O)[C@H](O)[C@H]2O)[C@H]1O (stereo partly specified)
inactive: activity change, negative = cytotoxicity [1] -12% [at 11.6 µM] | activity change, negative = cytotoxicity [2] -8% [at 11.6 µM] | activity change, negative = cytotoxicity [3] -1.75% [at 11.6 µM] | activity change, negative = cytotoxicity [4] -1.5% [at 11.6 µM] | activity change, negative = cytotoxicity [5] 14.3% [at 11.6 µM] | activity change, negative = cytotoxicity [6] -9.01% [at 11.6 µM]

CN1C(=O)c2ccccc2-n2c(nc3ccccc3c2=O)[C@@]12O[C@H]2c1ccccc1
inactive: Potency [1] | Potency [2] | Potency [3] | Potency [4] | Potency [5] | Potency [6]

CC1OC(OC2C(CO)OC(OCC3OC(OC(=O)C45CCC(C)(C)CC4C4=CCC6C7(C)CCC(OC8OC(C(=O)O)C(O)C(OC9OC(CO)C(O)C(O)C9O)C8O)C(C)(C)C7CCC6(C)C4(C)CC5)C(O)C(O)C3O)C(O)C2O)C(O)C(O)C1O (stereo unspecified)
inactive: activity change, negative = cytotoxicity [1] 4.48% [at 6.55 µM] | activity change, negative = cytotoxicity [2] -1.08% [at 6.55 µM] | activity change, negative = cytotoxicity [3] 0.241% [at 6.55 µM] | activity change, negative = cytotoxicity [4] 5.55% [at 6.55 µM] | activity change, negative = cytotoxicity [5] -1.58% [at 6.55 µM] | activity change, negative = cytotoxicity [6] 6.6% [at 6.55 µM]

Cc1c(CN(C)C(=O)/C=C/c2cnc3c(c2)CCC(=O)N3)oc2ccccc12
inactive: Potency [1] | Potency [2] | Potency [3] | Potency [4] | Potency [5] | Potency [6]

CC(C)C1=CCC(C)(O)C(OC2OC(CO)C(O)C(O)C2O)C1 (stereo unspecified)
inactive: Potency [1] | Potency [2] | Potency [3] | Potency [4] | Potency [5] | Potency [6]

COC(=O)CC[C@@H](C)[C@H]1CC[C@H]2[C@@H]3CC(=O)[C@H]4C[C@H](OC(C)=O)CC[C@]4(C)[C@H]3CC[C@]12C
inactive: Potency [1] | Potency [2] | Potency [3] | Potency [4] | Potency [5] | Potency [6]

O=C(OCc1cccc(O)c1O[C@@H]1O[C@H](CO)[C@@H](O)[C@H](O)[C@H]1O)C1(O)C(=O)C2C=CC1C1C=CC(=O)C(O)(C(=O)OCc3cccc(O)c3O[C@@H]3O[C@H](CO)[C@@H](O)[C@H](O)[C@H]3O)C21 (stereo partly specified)
inactive: activity change, negative = cytotoxicity [1] -2.5% [at 11.6 µM] | activity change, negative = cytotoxicity [2] -10.6% [at 11.6 µM] | activity change, negative = cytotoxicity [3] -17.5% [at 11.6 µM] | activity change, negative = cytotoxicity [4] 2.61% [at 11.6 µM] | activity change, negative = cytotoxicity [5] -8.79% [at 11.6 µM] | activity change, negative = cytotoxicity [6] 8.15% [at 11.6 µM]

COC(=O)[C@@]1(C)CC[C@]2(C(=O)O[C@@H]3O[C@H](CO)[C@@H](O)[C@H](O)[C@H]3O)CC[C@]3(C)C(=CCC4[C@@]5(C)CC[C@H](O[C@@H]6O[C@H](C(=O)O)[C@@H](O)[C@H](O)[C@H]6O)C(C)(C)C5CC[C@]43C)[C@@H]2C1 (stereo partly specified)
inactive: activity change, negative = cytotoxicity [1] -14.8% [at 11.6 µM] | activity change, negative = cytotoxicity [2] -1.21% [at 11.6 µM] | activity change, negative = cytotoxicity [3] -4.58% [at 11.6 µM] | activity change, negative = cytotoxicity [4] -0.312% [at 11.6 µM] | activity change, negative = cytotoxicity [5] -10.5% [at 11.6 µM] | activity change, negative = cytotoxicity [6] -3.38% [at 11.6 µM]

COc1cccc(-c2ccc([C@@H](Oc3cc(-c4ccc(C[C@H](N)C(=O)O)cc4)nc(N)n3)C(F)(F)F)cc2)c1
inactive: Potency [1] | Potency [2] | Potency [3] | Potency [4] | Potency [5] | Potency [6]

CC1=C2CC3OC3(C)CCC3OC3(C)CC2OC1=O (stereo unspecified)
inactive: Potency [1] | Potency [2] | Potency [3] | Potency [4] | Potency [5] | Potency [6]

O=C(O)C[C@@H](NC(=O)c1cc(-c2ccc(-c3ccncc3)cc2)cs1)c1ccccc1
inactive: Potency [1] | Potency [2] | Potency [3] | Potency [5] | Potency [6]

O=C1[C@H](O[C@@H]2O[C@H](CO)[C@@H](O)[C@H](O)[C@H]2O)Oc2ccccc2N1O
inactive: Potency [1] | Potency [3] | Potency [4] | Potency [5] | Potency [6]
